# Reference: article PMC4336329 (PLoS ONE, 2015)
# The whole screen tested about 310,000 compounds, of which about 14,000 (4.5%) showed an effect of 50% or more. Effects have a minus sign here. Many of the other results were omitted from the sample, so strong results are more common in it than they were.
# Target: human ether-à-go-go-related gene (hERG) potassium channel (human, UniProt Q12809)
# Experiment: primary screen, population patch clamp on CHO cells stably expressing hERG; higher = less effect of the substance
# 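Note: peak tail current of the secondary pulse compared with the same well before compound.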
# Sequence of human ether-à-go-go-related gene (hERG) potassium channel (Q12809 whole entry, looked up): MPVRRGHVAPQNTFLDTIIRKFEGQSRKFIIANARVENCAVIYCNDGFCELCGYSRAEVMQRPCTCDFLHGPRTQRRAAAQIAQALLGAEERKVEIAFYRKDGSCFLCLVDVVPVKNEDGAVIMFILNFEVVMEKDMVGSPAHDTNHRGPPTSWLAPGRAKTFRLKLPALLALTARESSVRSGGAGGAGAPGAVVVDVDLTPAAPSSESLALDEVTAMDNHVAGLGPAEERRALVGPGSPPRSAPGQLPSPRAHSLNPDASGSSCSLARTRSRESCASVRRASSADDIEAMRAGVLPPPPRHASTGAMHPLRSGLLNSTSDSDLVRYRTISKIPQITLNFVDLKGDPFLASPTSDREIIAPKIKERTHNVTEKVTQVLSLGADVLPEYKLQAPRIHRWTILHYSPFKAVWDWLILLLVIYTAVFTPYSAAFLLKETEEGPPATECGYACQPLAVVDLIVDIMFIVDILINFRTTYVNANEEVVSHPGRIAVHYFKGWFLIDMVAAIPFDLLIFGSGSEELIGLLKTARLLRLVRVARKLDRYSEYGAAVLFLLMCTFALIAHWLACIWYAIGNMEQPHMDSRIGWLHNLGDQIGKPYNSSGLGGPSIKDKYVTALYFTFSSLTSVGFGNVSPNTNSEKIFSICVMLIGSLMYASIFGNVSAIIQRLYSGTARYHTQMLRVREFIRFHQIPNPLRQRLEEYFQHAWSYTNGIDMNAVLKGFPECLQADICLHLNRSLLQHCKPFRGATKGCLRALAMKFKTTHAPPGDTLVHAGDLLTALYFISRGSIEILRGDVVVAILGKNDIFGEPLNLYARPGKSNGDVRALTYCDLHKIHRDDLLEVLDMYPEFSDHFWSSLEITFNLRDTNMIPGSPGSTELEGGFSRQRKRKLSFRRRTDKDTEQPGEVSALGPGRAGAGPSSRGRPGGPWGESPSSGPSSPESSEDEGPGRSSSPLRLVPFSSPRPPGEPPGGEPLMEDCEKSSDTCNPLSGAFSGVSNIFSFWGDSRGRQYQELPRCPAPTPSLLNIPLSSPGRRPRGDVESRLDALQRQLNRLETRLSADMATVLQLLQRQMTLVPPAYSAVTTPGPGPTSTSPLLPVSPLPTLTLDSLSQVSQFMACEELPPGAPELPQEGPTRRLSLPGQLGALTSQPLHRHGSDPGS
row,SMILES,"hERG current change (%, negative = inhibition) at 10uM [%]"
1,COc1ccc(OCC(=O)Nc2ccc3c(c2)nc(CCN2CCCC2)n3C)cc1,-55
2,O=C(Nc1cc(Cl)ccc1-n1cncn1)c1ccc([N+](=O)[O-])s1,-27.9
3,CCOC(=O)N1CCN(C(=O)CNC(=O)c2nn(-c3ccc(OC)cc3OC)c(=O)c3ccccc23)CC1,-4.94
4,COCCN(CC(=O)Nc1cc(Cl)ccc1-n1cncn1)Cc1nc2ccccc2c(=O)[nH]1,-43
5,Oc1ccc2ccccc2c1-c1sc(Nc2ccccc2)n[n+]1-c1ccc(F)cc1.[Cl-],-0.475
6,Cc1ccccc1N1CCN(CCCOc2ccc3c(C)cc(=O)oc3c2)CC1,-75.3
7,CCC(=O)Nc1cc(C(=O)O)ccc1Sc1ccc(C)cc1,4.85
8,c1ccc(CN2CCN(c3nc4ccccc4c4ccccc34)CC2)cc1,-3.19
9,Cc1nc(Nc2ccc3c(c2)OCCO3)c2oc3ccccc3c2n1,-5.62
10,CCn1cc(CNCc2cn(-c3ccccc3C)nc2-c2ccc(OC)c(F)c2)cn1,-22
11,CN(CCCC1CCCC1)C(=O)CCc1nnc(-c2ccccc2)o1,-22.7
12,CCOc1ccc(N(CC(=O)NC2CCCCC2)C(=O)CCCC(=O)Nc2ccccn2)cc1,-0.443
13,O=C(CN1C(=O)NC2(CCCc3ccccc32)C1=O)c1ccc(F)cc1 (stereo not drawn),-17
14,COc1ccc(N(C2=NCCCS2)S(=O)(=O)c2ccc(C(C)(C)C)cc2)cc1,0.221
15,COCCN(CCOC)c1nc(-c2ccccc2)nc2ccccc12,-68.2
16,CCC1Oc2ccccc2N(CC(=O)NCCCN2CCN(Cc3ccccc3)CC2)C1=O (stereo not drawn),-42
17,O=C(CN1CCOCC1)Nc1ccc(F)cc1,2.97
18,Cl.Fc1ccccc1COc1ccc(Br)cc1CNCc1ccncc1,-70.2
19,O=C(c1cccc2ccccc12)N1CCN(c2ccc([N+](=O)[O-])c(N3CCOCC3)c2)CC1,-13.7
20,COC(=O)c1sc(S(=O)(=O)NCc2ccccc2)c(C(=O)OC)c1C,-50.4
21,CCOC(=O)CN1C(=O)/C(=C2\SC(=S)N(NC(=O)c3cccnc3)C2=O)c2ccccc21,11.5
22,S=C(NCc1ccc(Cl)cc1)NC1CCN(Cc2ccccc2)CC1,-41.8

row,SMILES,"hERG current change (%, negative = inhibition) at 10uM [%]"
1,Cn1c(=O)c2c(nc(SCCN3CCCCC3)n2Cc2ccccc2)n(C)c1=O,-76
2,CC1(C)CC(=O)/C(=C(/O)Cc2ccccc2)C(=NCCc2ccccc2)C1,-45.2
3,Cl.c1ccc(CN2CCN(CCN3CCn4c3nc3ccccc34)CC2)cc1,-75.8
4,CC(C)C(NC(=O)C1CCCCC1)C(=O)Nc1ccc2c(c1)OCCO2 (stereo not drawn),-1.07
5,Cc1sc(NC(=O)Cn2[nH]c(=O)c3ccccc3c2=O)nc1-c1ccccc1,11.6
6,CC(C)(C)NC(=S)NNC(=O)c1ccncc1,15.4
7,CCN1CCN(C(=O)COc2cc(=O)n(CC)c3ccccc23)CC1,-2.67
8,COC1(OC)N=C(N)C2(C#N)C(c3ccccc3)NC(C)=CC12C#N (stereo not drawn),2.16
9,CCOC(=O)C1(Cc2ccccc2C(F)(F)F)CCN(Cc2ccon2)CC1,-2.88
10,CCCCCn1c(N2CCN(Cc3ccccc3)CC2)nc2c1c(=O)[nH]c(=O)n2C,-74.8
11,O=C(Nc1cc(S(=O)(=O)N2CCCCC2)ccc1Cl)C1=NN(c2ccccc2)C(=O)CC1,12.6
12,CCCOc1ccc(C(=O)N2CCN(c3ccc(N)cc3Cl)CC2)cc1,-31.7
13,COc1ccc(NC(=O)CN(C)CC(=O)NC2CCC(C)CC2)cc1 (stereo not drawn),0.408
14,CCOc1ccc(NC(=O)C(=O)NCCN2CCN(S(=O)(=O)c3ccccc3)CC2)cc1,-8.75
15,Cc1ccc(OCC(=O)NNC(=O)C2CCN(c3ncccn3)CC2)cc1,-18.6
16,COc1cc(OC)c(NC(=O)CN(C)S(=O)(=O)c2ccc(-c3ccc(=O)[nH]n3)s2)cc1Cl,-56.5
17,O=C(CCl)NCCN1C(=O)S/C(=C\c2cccnc2)C1=O,26.1
18,Cc1ccc(-n2c(=O)cc(N3CC(C)CC(C)C3)[nH]c2=O)cc1 (stereo not drawn),23.7
19,COc1ccccc1C(=O)NCc1ccco1,9.61
20,CCOC(=O)c1c(N)nn(C(=O)c2ccccc2F)c1-c1ccc(OC)cc1,3.53
21,Cc1cccc(CS(=O)(=O)Cc2ccc(C(=O)NCCc3ccccc3)o2)c1,-38.8
22,COc1cccc(NC(=S)NNC(=O)CCn2cc([N+](=O)[O-])cn2)c1,-2.61

row,SMILES,"hERG current change (%, negative = inhibition) at 10uM [%]"
1,Cc1oc(-c2ccc(Cl)cc2)nc1CS(=O)CC(=O)NCc1ccco1 (stereo not drawn),-35.6
2,CCOc1ccc2nc(N(CCCN(C)C)C(=O)c3ccc(S(=O)(=O)N4CCCC4)cc3)sc2c1.Cl,-70.4
3,Cc1nn(-c2ccccc2)c(C)c1/C=N/NC(=O)CSc1nnc(-c2ccccc2)n1-c1ccc(Cl)cc1,5.46
4,COCCCN=Cc1c(-c2ccccc2)[nH]n(-c2nc3ccccc3s2)c1=O,-75.1
5,COc1ccc(-c2coc3c(CN4CCCCC4C)c(O)ccc3c2=O)cc1 (stereo not drawn),-39.4
6,Cn1c(N)c(C(=O)COC(=O)C2CCCC2)c(=O)n(C)c1=O,-20.6
7,Nc1nc(Cl)cc(Sc2ccc(F)cc2)n1,7.51
8,C=CCNc1nc(C2(C)CC3(CC(C)OC3=O)C(=O)O2)cs1 (stereo not drawn),-4.86
9,COc1ccc(NC(=O)CCC(=O)Nc2nnc(CC(C)C)s2)cc1Cl,20
10,C=CCNCCCCOc1ccc(Br)cc1C.O=C(O)C(=O)O,-41
11,Cc1cc(CNC(=O)c2cccc(OC3CCN(S(=O)(=O)N(C)C)CC3)c2)on1,0.225
12,Cc1c(Cl)cccc1NC(=O)CCN1CCCCCC1,-3.92
13,CCCC1=NN(C(=O)Cc2ccc(OC)c(OC)c2)C(O)(C(F)(F)F)C1 (stereo not drawn),0.733
14,COC(=O)c1cc(NC(=O)CC2NCCNC2=O)cc(C(=O)OC)c1 (stereo not drawn),5.72
15,COc1ccc(Cl)cc1NC(=O)CSc1nnc(-c2ccncc2)n1CC1CCCO1 (stereo not drawn),-28.2
16,CSc1ccccc1C(=O)C1CCCN(Cc2cnn(-c3ccccc3)c2)C1 (stereo not drawn),-67.4
17,COC(=O)c1ccc(/C=C(/NC(=O)c2ccccc2)C(=O)N2CCOCC2)cc1,-9.15
18,COc1ccc(-n2c(C)c([N+](=O)[O-])c3ccc(O)c(CN(C)C)c32)cc1,-57.6
19,O=C(C1CCOCC1)N1CCCC(N2CCN(c3cccc(C(F)(F)F)c3)CC2)C1 (stereo not drawn),-12.9
20,CCO[C@@H]1OC(C(=O)NCc2nc3ccccc3[nH]2)=C[C@H](c2ccc(C(F)(F)F)cc2)[C@H]1CCCO,-3.34
21,CC1CCN(CCOCCOc2ccc(Br)cc2Cl)CC1.O=C(O)C(=O)O,-75.5
22,COc1ccc(F)c(CN2CCC(CO)(Cc3cccc(C(F)(F)F)c3)CC2)c1,-58.4

row,SMILES,"hERG current change (%, negative = inhibition) at 10uM [%]"
1,CC(C)Cn1c(N)c(C(=O)COC(=O)c2c(O)c(Cl)cc(Cl)c2Cl)c(=O)n(C)c1=O,-79.8
2,COc1ccc(N2CCN(CCC(O)c3ccc4ccccc4c3)CC2)cc1 (stereo not drawn),-68.3
3,Cc1ccccc1NC(=O)CSc1nnc2ccc(-c3cccnc3)nn12,-33
4,CCCn1cc(CN2CCC(n3nccc3NC(=O)c3ccccc3)CC2)c(C)n1,-11
5,O=C(CCc1ccccc1)NCCCN1CCOCC1,12.3
6,Cc1cc(C(=O)CN2C(=O)C(=O)N(C)C2=O)c(C)n1-c1cccc(S(=O)(=O)N2CCOCC2)c1,-63.4
7,COC(=O)C(C(C)C)N1CCc2c(C)nc3c(C#N)cnn3c21 (stereo not drawn),13.9
8,Oc1sc(C=Nc2ccccc2)c2ccccc12,7.99
9,O=C(CCOc1ccccc1)Nc1ccnn1C1CCN(Cc2ccc(O)cc2)CC1,-31.3
10,COc1ncccc1C(=O)N1CCCC(C(=O)c2cc(F)ccc2F)C1 (stereo not drawn),-9.02
11,Cn1c(N2CCOCC2)c(/C=N/O)c2ccccc21,7.51
12,CCOC(=O)c1nn(-c2ccccc2F)c(-c2ccccc2)c1C(=O)c1ccccc1,7.34
13,O=C(Nc1ccc(Oc2cccnc2)cc1)C1CCN(Cc2ccc(F)cc2)CC1,-55.2
14,C[N+](C)(C)CCN1C(=O)CSC1=O.[I-],10.3
15,O=[N+]([O-])c1ccc(Oc2ccc(-c3cnc4ccccc4n3)cc2[N+](=O)[O-])cc1,6.13
16,Cc1cc(C(=O)O)c(S(C)(=O)=O)s1,-1.18
17,O=C(C1=C(O)C(=O)N(c2ncccn2)C1c1cccs1)c1ccco1 (stereo not drawn),14.3
18,O=C(COC(=O)c1ccncc1)Nc1cc(Cl)ccc1Cl,6.07
19,Cc1nn(C)c(C(=O)N2CCc3ccccc32)c1Cl,2.37
20,O=S(=O)(c1ccc(-n2cnnn2)cc1)N1CCN(c2ccccc2F)CC1,-3.2
21,CC(=O)NC(CC(=O)O)c1ccc(F)cc1 (stereo not drawn),0.22
